Inconclusive results are not listed. Active and inactive are the calls of the source. Unless noted, calls come from the whole dose curve; as a rule, active = well fitted curve in the direction sought with a large enough effect in the repeat runs; inconclusive = weak or mixed curves; inactive = no such curve, though single readings can be large; an effect the other way counts as inactive or inconclusive.
Assays:
[1] = qHTS assay to identify small molecule agonists of the estrogen receptor alpha (ER-alpha) signaling pathway in the presence of an antagonist - cell viability counter screen (AID 1259386);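 note: series mostly up to about 92 µM; cells exposed to compounds for 22 h at 37 °C before the viability read; nearly all actives have a fitted effect of over 30% in size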
Method in brief: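 VM7Luc4E2, stripped-serum pre-culture 5 d; 24hr plating; +ICI-182,780 10.0nM final; cpds 15 conc, 22hr, 37C/5% CO2; CellTiter-Fluor added at 21hr, fluorescence 1hr later.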

[2] = molecular target: Progesterone receptor (Homo sapiens) (UniProt P06401); test: qHTS assay to identify small molecule agonists of the progesterone receptor (PR) signaling pathway (AID 1346784; calls by dose curve; note: nearly all actives have a fitted effect of over 30% in size)
Sequence of Progesterone receptor (Homo sapiens) (P06401 whole entry, looked up): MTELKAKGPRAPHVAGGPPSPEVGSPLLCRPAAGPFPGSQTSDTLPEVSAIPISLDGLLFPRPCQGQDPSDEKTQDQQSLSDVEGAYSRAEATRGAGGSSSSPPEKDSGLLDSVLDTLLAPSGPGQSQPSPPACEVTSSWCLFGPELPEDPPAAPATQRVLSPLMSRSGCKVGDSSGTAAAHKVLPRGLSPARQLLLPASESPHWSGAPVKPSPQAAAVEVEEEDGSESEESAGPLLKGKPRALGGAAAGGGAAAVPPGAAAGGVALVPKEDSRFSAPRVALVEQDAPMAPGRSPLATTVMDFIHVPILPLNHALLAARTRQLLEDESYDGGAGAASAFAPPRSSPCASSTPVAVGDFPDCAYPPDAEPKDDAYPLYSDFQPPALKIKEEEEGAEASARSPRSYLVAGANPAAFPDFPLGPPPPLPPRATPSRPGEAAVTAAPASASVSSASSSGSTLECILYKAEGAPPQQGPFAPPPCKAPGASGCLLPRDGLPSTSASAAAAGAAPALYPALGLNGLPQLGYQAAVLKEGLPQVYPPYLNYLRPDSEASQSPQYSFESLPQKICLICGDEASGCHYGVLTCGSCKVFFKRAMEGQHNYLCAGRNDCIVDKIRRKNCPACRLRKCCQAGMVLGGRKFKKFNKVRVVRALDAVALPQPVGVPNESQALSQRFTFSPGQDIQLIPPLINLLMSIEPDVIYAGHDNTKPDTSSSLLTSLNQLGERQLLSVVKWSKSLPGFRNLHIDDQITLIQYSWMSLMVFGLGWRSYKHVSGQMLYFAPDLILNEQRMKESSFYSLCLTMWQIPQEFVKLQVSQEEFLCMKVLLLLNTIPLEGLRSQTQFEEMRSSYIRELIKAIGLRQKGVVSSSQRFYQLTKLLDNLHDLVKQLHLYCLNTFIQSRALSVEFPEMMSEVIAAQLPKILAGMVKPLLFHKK
Method in brief: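 HEK 293T PR-UAS-bla reporter cells, 2% charcoal-stripped FBS; 6 hr settle at 37C/5% CO2, compound (DMSO) 16 hr, LiveBLAzer B/G FRET substrate 2 hr RT, fluorescence intensity read.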

[3] = molecular target: Progesterone receptor (Homo sapiens) (UniProt P06401); test: qHTS assay to identify small molecule antagonists of the progesterone receptor (PR) signaling pathway (AID 1346795; active = well fitted inhibition curve with a large enough effect in the signal ratio in the repeat runs, not every such curve was filed as active; the % refers to the signal ratio)
Method in brief: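 Beta-lactamase reporter, HEK293T PR-UAS-bla line; 2% charcoal-stripped FBS; 6 hr pre-incubation, 37C/5% CO2. Compound + R5020 1 nM final, 16 hr. LiveBLAzer B/G FRET substrate, 2 hr RT; fluorescence intensity read.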

[4] = qHTS assay to identify small molecule antagonists of the progesterone receptor (PR) signaling pathway - cell viability counter screen (AID 1346798); note: series mostly up to about 92 µM; nearly all actives have a fitted effect of over 50% in size
Method in brief: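 Luminescence readout (CellTiter-Glo, 30 min, RT) of viability in PR-UAS-bla HEK293T cells exposed to compound and R5020 agonist for 16 hr at 37C, 5% CO2; run in the same wells as the beta-lactamase reporter read.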

[5] = qHTS assay to identify small molecule agonists of the progesterone receptor (PR) signaling pathway - cell viability counter screen (AID 1346799; calls by dose curve; note: nearly all actives have a fitted effect of over 45% in size)
Method in brief: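 HEK293T PR-UAS-bla, 3,000 cells/well, 2% charcoal-stripped FBS; 6 h settle, compound 16 h at 37C/5% CO2; LiveBLAzer 2 h RT, then CellTiter-Glo 30 min RT, luminescence read.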

[6] = qHTS assay to identify small molecule antagonists of the TGF-beta/Smad signaling pathway - cell viability counter screen (AID 1346824); note: nearly all actives have a fitted effect of over 50% in size
Method in brief: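 Cytotoxicity counter-screen run in the same wells as the beta-lactamase Smad reporter read: CellTiter-Glo luminescence after 30 min at room temperature. HEK 293T SBE-bla cells had 5 hr compound exposure at 37 C with TGF-beta1 (0.25 ng/mL stock).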

[7] = qHTS assay to identify small molecule agonists of the TGF-beta/Smad signaling pathway - cell viability counter screen (AID 1346829); note: top concentration of the series differs between compounds; nearly all actives have a fitted effect of over 45% in size
Method in brief: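 CellTiter-Glo luminescence readout; SBE-bla HEK 293T cells, overnight plating, compound 5 hr at 37 C/5% CO2, then bla substrate 2 hr RT, then CellTiter-Glo 30 min RT.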

[8] = qHTS assay to identify small molecule agonists of the TGF-beta/Smad signaling pathway (AID 1346859; active = well fitted activation curve with a large enough effect in the signal ratio in the repeat runs, not every such curve was filed as active; the % refers to the signal ratio; note: series mostly up to about 77 µM)
Method in brief: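 Read-out: fluorescence at 460 and 530 nm (405 nm excitation) after a 2 hr room-temperature incubation with beta-lactamase FRET substrate. SBE-bla HEK 293T cells had been treated with test compounds for 5 hr at 37 C.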

[9] = molecular target: Thyrotropin-releasing hormone receptor (Homo sapiens) (UniProt P34981); test: qHTS assay to identify small molecule antagonists of the thyrotropin-releasing hormone receptor (TRHR) signaling pathway (AID 1346877; active = well fitted inhibition curve with a large enough effect in the repeat runs, not every such curve was filed as active; note: series mostly up to about 51 µM)
Sequence of Thyrotropin-releasing hormone receptor (Homo sapiens) (P34981 whole entry, looked up): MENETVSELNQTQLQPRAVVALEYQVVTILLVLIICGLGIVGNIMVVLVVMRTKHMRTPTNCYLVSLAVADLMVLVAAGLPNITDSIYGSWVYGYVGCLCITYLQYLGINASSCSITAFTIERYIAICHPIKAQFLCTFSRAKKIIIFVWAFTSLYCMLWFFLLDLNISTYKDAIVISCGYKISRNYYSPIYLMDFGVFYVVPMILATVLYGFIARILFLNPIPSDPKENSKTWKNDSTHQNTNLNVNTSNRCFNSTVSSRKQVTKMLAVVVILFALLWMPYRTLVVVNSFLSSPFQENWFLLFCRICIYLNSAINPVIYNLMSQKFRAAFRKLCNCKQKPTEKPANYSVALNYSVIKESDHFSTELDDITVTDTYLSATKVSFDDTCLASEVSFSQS
Method in brief: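 Intracellular calcium fluorescence, read kinetically every second over 3 min, reports TRH-evoked signalling in HEK293 cells carrying TRHR. Test compounds were added 5 min ahead of a 1 nM TRH challenge.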

[10] = molecular target: Thyrotropin-releasing hormone receptor (Homo sapiens) (UniProt P34981); test: qHTS assay to identify small molecule agonists of the thyrotropin-releasing hormone receptor (TRHR) signaling pathway (AID 1346891; calls by dose curve;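 note: HEK293 cells expressing TRHR with calcium dye readout; series mostly up to about 58 µM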)
Method in brief: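 HEK293/TRHR cells, 1500 per well, 18 h 37 °C; Ca dye 2 h 37 °C; pin-tool compound addition (agonist mode); kinetic fluorescence 3 min, 1 s reads; 15 concentrations, triplicate.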
% is set by controls: 0 for no effect and ±100 for the full control effect.

CC(C)C(=O)OCCOc1ccccc1
inactive: Potency [1] | Potency [2] | Potency [3] | Potency [4] | Potency [5] | outcome [6] | Potency [7] | Potency [8] | outcome [9] | outcome [10]

CCN(CC)C(=O)N1CCN(C)CC1
inactive: Potency [1] | Potency [2] | Potency [3] | Potency [4] | Potency [5] | outcome [6] | Potency [7] | Potency [8]

CCOC(=O)Oc1ccc(CCNC(=O)[C@H](CCSC)NC(C)=O)cc1OC(=O)OCC
inactive: Potency [1] | Potency [2] | Potency [3] | Potency [4] | Potency [5] | outcome [6] | Potency [7] | Potency [8]

CC[C@H]1OC(=O)[C@H](C)[C@@H](O[C@H]2C[C@@](C)(OC)[C@@H](O)[C@H](C)O2)[C@H](C)[C@@H](O[C@@H]2O[C@H](C)C[C@H](N(C)C)[C@H]2O)[C@](C)(O)C[C@@H](C)C(=O)[C@H](C)[C@@H](O)[C@]1(C)O
inactive: Potency [1] | Potency [2] | Potency [3] | Potency [4] | Potency [5] | outcome [6] | Potency [7] | Potency [8]

CC(=O)N[C@@H](Cc1ccc(O)cc1)C(=O)O
inactive: Potency [1] | Potency [2] | Potency [3] | Potency [4] | Potency [5] | outcome [6] | Potency [7] | Potency [8]

COC1CCC=CO1 (centres undefined)
inactive: Potency [1] | Potency [2] | Potency [3] | Potency [4] | Potency [5] | outcome [6] | Potency [7] | Potency [8]

CCC(CO)(CO)CO
inactive: Potency [1] | Potency [2] | Potency [3] | Potency [4] | Potency [5] | outcome [6] | Potency [7] | Potency [8] | outcome [9] | outcome [10]

CCCCCCCCCCCCCC(=O)OCC(O)CO (centres undefined)
inactive: Potency [1] | Potency [2] | Potency [3] | Potency [4] | Potency [5] | outcome [6] | Potency [7] | Potency [8]

CC(=O)OC(C)C[N+](C)(C)C (centres undefined)
inactive: Potency [1] | Potency [2] | Potency [3] | Potency [4] | Potency [5] | outcome [6] | Potency [7] | Potency [8]

Cc1ccc(N(CC2=NCCN2)c2cccc(O)c2)cc1
inactive: Potency [1] | Potency [2] | Potency [3] | Potency [4] | Potency [5] | outcome [6] | Potency [7] | Potency [8]

C=CCOC(=O)COCCC(C)C
inactive: Potency [1] | Potency [2] | Potency [3] | Potency [4] | Potency [5] | outcome [6] | Potency [7] | Potency [8] | outcome [9] | outcome [10]

CN=C(N)NC(=O)Nc1c(C)cccc1C
inactive: Potency [1] | Potency [2] | Potency [3] | Potency [4] | Potency [5] | outcome [6] | Potency [7] | Potency [8]

COC(CC(C)CCCC(C)(C)O)OC (centres undefined)
inactive: Potency [1] | Potency [2] | Potency [3] | Potency [4] | Potency [5] | outcome [6] | Potency [7] | Potency [8] | outcome [9] | outcome [10]

CSCC[C@H](NC(=O)[C@H](Cc1c[nH]c2ccccc12)NC(=O)CCNC(=O)OC(C)(C)C)C(=O)N[C@@H](CC(=O)O)C(=O)N[C@@H](Cc1ccccc1)C(N)=O
inactive: Potency [1] | Potency [2] | Potency [3] | Potency [4] | Potency [5] | outcome [6] | Potency [7] | Potency [8]

CC12CC3CC(C)(C1)CC(N)(C3)C2
inactive: Potency [1] | Potency [2] | Potency [3] | Potency [4] | Potency [5] | outcome [6] | Potency [7] | Potency [8]

CCN(CC)CCOC(=O)C(c1ccccc1)c1ccccc1
inactive: Potency [1] | Potency [2] | Potency [3] | Potency [4] | Potency [5] | outcome [6] | Potency [7] | Potency [8] | outcome [9] | outcome [10]

Cc1cn([C@H]2C[C@H](F)[C@@H](CO)O2)c(=O)[nH]c1=O
inactive: Potency [1] | Potency [2] | Potency [3] | Potency [4] | Potency [5] | outcome [6] | Potency [7] | Potency [8]

c1ccc2sc(SSc3nc4ccccc4s3)nc2c1
inactive: activity change, negative = cytotoxicity [1] 9.75% [at 19 µM] | activation [2] -1.06% [at 19 µM] | activity change, negative = inhibition [3] -9.57% [at 18.9 µM] | activity change, negative = cytotoxicity [4] -0.0474% [at 18.9 µM] | activity change, negative = cytotoxicity [5] 5.24% [at 19 µM] | viability change, negative = cytotoxic [6] 3.02% [at 15.8 µM] | activity change, negative = cytotoxicity [7] 25.5% [at 15.8 µM] | activation [8] 3.56% [at 15.8 µM]

CCO[Si](C)(CCCOCC1CO1)OCC (centres undefined)
inactive: Potency [1] | Potency [2] | Potency [3] | Potency [4] | Potency [5] | outcome [6] | Potency [7] | Potency [8]

CC(C)(O)CCc1ccccc1
inactive: Potency [1] | Potency [2] | Potency [3] | Potency [4] | Potency [5] | outcome [6] | Potency [7] | Potency [8]

CCCC(=O)OC(=O)CCC
inactive: Potency [1] | Potency [2] | Potency [3] | Potency [4] | Potency [5] | outcome [6] | Potency [7] | Potency [8]

COC(=O)c1sccc1S(N)(=O)=O
inactive: Potency [1] | Potency [2] | Potency [3] | Potency [4] | Potency [5] | outcome [6] | Potency [7] | Potency [8]

CC(C)(O)c1coc(S(=O)(=O)NC(=O)Nc2c3c(cc4c2CCC4)CCC3)c1
inactive: Potency [1] | Potency [2] | Potency [3] | Potency [4] | Potency [5] | outcome [6] | Potency [7] | Potency [8] | outcome [9] | outcome [10]

CC(=O)c1ccc[nH]1
inactive: Potency [1] | Potency [2] | Potency [3] | Potency [4] | Potency [5] | outcome [6] | Potency [7] | Potency [8] | outcome [9] | outcome [10]

O=C(O)CNC(=O)c1ccccc1I
inactive: Potency [1] | Potency [2] | Potency [3] | Potency [4] | Potency [5] | outcome [6] | Potency [7] | Potency [8]

CC(C)(C)CCCCCCOC(=O)c1ccccc1C(=O)OCCCCCCC(C)(C)C
inactive: Potency [1] | Potency [2] | Potency [3] | Potency [4] | Potency [5] | outcome [6] | Potency [7] | Potency [8] | outcome [9] | outcome [10]

Reference: PubChem BioAssay (Tox21)
